VP16 counter – Gal4-VP16 reporter inhibition counter-screen | Drosophila S2 Gal4-VP16 UAS-luciferase, luminescence, 20 h | Potency, µM (titrated, usually from 53.6 µM), without a hit: top-dose activity, negative = inhibition, actives largely listed as inhibitors | 3.5% of 310,000 active | AID 2546;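 note: Gal4-VP16 expression switched on by copper sulfate through the metallothionein promoter; potency is the fitted concentration of half-maximal effect; nearly all actives have a fitted effect of over 50% in size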
IL1B secr inh – inhibitors of inflammasome signaling (IL-1 beta secretion). THP-1 LPS/ATP IL-1B secretion, AlphaLISA, 16 h; hits give low values. activity change, % at 57.5 µM. 4.7% of 360,000 active. AID 743279; in the data active = activity change below about -50%; inconclusive = mostly about -30% to -49%
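THP-1 cells pretreated 1 hr with compounds (up to 57.5 uM final), then stimulated with LPS (250 ng/mL final) plus ATP (1.25 mM final); secreted IL-1B measured by AlphaLISA after 16 hr, decreased signal indicating inhibition.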
ELG1 DNA repair – blocks ELG1-dependent DNA repair in HEK293T cells; HEK293T ELG1-luciferase reporter, luminescence, 16 h; DNA damage induced by 5-fluorouridine; Potency, µM (doses to about 46.1 µM), inactives show at the highest dose activity change, negative = inhibition, usual class: inhibitors; 2.3% of 330,000 active; note: potency is the fitted concentration of half-maximal effect; nearly all actives have a fitted effect of over 55% in size
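Cells (2,000 per well) received 5-fluorouridine plus test compound or DMSO and were incubated 16 hr at 37 °C, 5% CO2. Luciferase activity was read by luminescence 30 min after ONE-Glo addition; signal suppression marked inhibition of damage-induced ELG1 function.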
TDP1 cell noCPT – qHTS for Inhibitors of human tyrosyl-DNA phosphodiesterase 1 (TDP1): qHTS in cells in absence of CPT; DT40 Tdp1-/- hTDP1 cells, no CPT, ATP luminescence, 48 h; Potency, µM (series often up to 46.2 µM), for the others: at the top dose activity change, negative = growth inhibition, usual class: inhibitors; 15% of 420,000 active; note: potency is the fitted concentration of half-maximal effect; nearly all actives have a fitted effect of over 55% in size
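Growth kinetics read by CellTiter-Glo luminescence after ≥48 hr at 37 °C. Cells: DT40 Tdp1-/- stably carrying human TDP1, 400 per well, compound exposure in the absence of CPT (DMSO vehicle).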
RORg inh – ROR gamma (mouse) transcription inhibition; 5.4% of 310,000 active; Potency, µM (highest dose often 53.6 µM), for inactives: at the top dose activity change, negative = inhibition, usual class: inhibitors; Drosophila S2 Gal4-RORgamma UAS-luciferase reporter, 20 h; P51450; AID 2551; note: potency is the fitted concentration of half-maximal effect; nearly all actives have a fitted effect of over 60% in size
Target sequence (P51450 whole entry, looked up, the tested form may be a part): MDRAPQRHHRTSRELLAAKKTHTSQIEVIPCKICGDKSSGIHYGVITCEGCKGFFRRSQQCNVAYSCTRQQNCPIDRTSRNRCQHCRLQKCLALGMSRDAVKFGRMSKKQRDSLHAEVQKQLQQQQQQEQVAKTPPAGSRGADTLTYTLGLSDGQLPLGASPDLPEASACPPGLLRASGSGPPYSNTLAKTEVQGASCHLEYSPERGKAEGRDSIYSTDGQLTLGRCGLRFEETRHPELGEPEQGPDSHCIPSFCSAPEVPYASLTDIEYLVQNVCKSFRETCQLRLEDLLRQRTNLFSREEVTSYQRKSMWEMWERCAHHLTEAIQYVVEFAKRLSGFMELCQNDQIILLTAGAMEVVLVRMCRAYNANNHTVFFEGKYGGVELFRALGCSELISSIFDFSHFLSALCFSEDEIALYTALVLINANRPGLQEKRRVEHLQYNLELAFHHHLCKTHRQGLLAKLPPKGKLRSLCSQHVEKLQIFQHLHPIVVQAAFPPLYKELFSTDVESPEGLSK
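Compounds are pin-transferred onto Drosophila Schneider cells expressing a copper-inducible Gal4–ROR gamma transactivation domain fusion. After 1 hr, copper sulfate is added to 700 uM final; luciferase is read 20 hr later.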
DT40 TDP1 CPT – DT40-hTDP1 cell growth loss with CPT; chicken DT40 Tdp1-/-;hTDP1 cells + 20 nM CPT, ATP luminescence, 48 h; Potency, µM (top dose mostly 46.2 µM), without a hit: top-dose activity change, negative = growth inhibition, actives largely listed as inhibitors; 12% of 420,000 active; note: potency is the fitted concentration of half-maximal effect; nearly all actives have a fitted effect of over 55% in size
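Cell growth measured by CellTiter-Glo luminescence after a minimum 48 h, 37 C compound exposure with 20 nM CPT in Tdp1-knockout DT40 cells stably expressing hTDP1, seeded 400/well; qHTS titration format.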
An asterisk follows results filed as active; [ ] = another dose, or the depositor's remark. The list is not random: actives were taken first. Their share in the collection is about 21%. Unless noted, calls come from the whole dose curve; as a rule, active = well fitted curve in the direction sought with a large enough effect; inconclusive = small, poorly fitted or top-dose-only effect, or another doubt; inactive = no such curve, though single readings can be large; an effect the other way counts as inactive or inconclusive. % is set by controls: 0 for no effect and ±100 for the full control effect.

COc1ccc(CNC(C)CCc2ccccc2)cc1 (stereo not drawn) was read as IL1B secr inh -8.3, ELG1 DNA repair 20.3%, TDP1 cell noCPT inconclusive and DT40 TDP1 CPT inconclusive.
For c1cc2cc(CNc3nc(NCC4CC4)nc4ccsc34)ccc2o1 the results were IL1B secr inh -78.1*, TDP1 cell noCPT inconclusive and DT40 TDP1 CPT 16.4µM*.
c1csc(C2Nc3ccccc3-c3nc4ccccc4n32)c1 (stereo not drawn) was read as VP16 counter -12.9%, IL1B secr inh inconclusive, ELG1 DNA repair inconclusive, TDP1 cell noCPT inconclusive, RORg inh 1.3% and DT40 TDP1 CPT 16.4µM*.
`CC[C@]12C(=O)N(C)C[C@H]([C@@H]3C(=O)N(C)C(=O)[C@@H]31)N2C(=O)c1ccc(C)cc1` gave IL1B secr inh 37.1, TDP1 cell noCPT -8.8% and DT40 TDP1 CPT 7.5%.
Screening Cc1nc(-c2ccc(S(=O)(=O)Nc3ccccc3C)cc2)co1 returned VP16 counter -19.9%, IL1B secr inh 0.0, ELG1 DNA repair 2.8%, TDP1 cell noCPT -19.5%, RORg inh inconclusive and DT40 TDP1 CPT inconclusive.
Screening CSCCC(NC(=O)COc1ccccc1)C(=O)NCCOc1ccc(C)cc1 (stereo not drawn) returned VP16 counter 2.0%, IL1B secr inh -0.5, ELG1 DNA repair -8.0%, TDP1 cell noCPT -5.8%, RORg inh 22.3% and DT40 TDP1 CPT -17.8%.
For CCOc1ccccc1CNCCCSc1nnnn1C the results were TDP1 cell noCPT -15.4% and DT40 TDP1 CPT -1.0%.
`CN1CCN(c2ccc(NC(=O)c3ccc4c(c3)OCCO4)cc2)CC1` gave VP16 counter -17.3%, IL1B secr inh -1.1, ELG1 DNA repair inconclusive, TDP1 cell noCPT 1.8%, RORg inh -38.1% and DT40 TDP1 CPT -9.6%.
Screening Cc1[nH]c2ccccc2c1/C=N/NC(=O)c1cccc(F)c1 returned VP16 counter -11.9%, IL1B secr inh 18.8, ELG1 DNA repair 11.1%, TDP1 cell noCPT 11.5%, RORg inh -21.5% and DT40 TDP1 CPT -7.3%.
Screening CCN1CCN(c2nc(-c3ccncc3)nc3ccccc23)CC1 returned VP16 counter -5.7%, ELG1 DNA repair 0.2% and RORg inh -26.0%.
Screening CCc1ccccc1NC(=O)C(C)n1c(=O)cc(C)c2c(C)nn(-c3ccccc3)c21 (stereo not drawn) returned TDP1 cell noCPT -0.9% and DT40 TDP1 CPT 0.1%.
Screening COc1ccc2c(c1)C(=NNC(=O)c1ccccn1)c1cc(OC)ccc1-2 returned VP16 counter 3.98µM*, IL1B secr inh -8.1, ELG1 DNA repair inconclusive, TDP1 cell noCPT 2.59µM*, RORg inh 2.82µM* and DT40 TDP1 CPT 4.61µM*.
For COc1cc(/C=N/NC(=O)c2ccc3c(c2)OCCO3)c(Br)c(Br)c1O the results were VP16 counter -2.3%, IL1B secr inh -10.5, ELG1 DNA repair inconclusive, TDP1 cell noCPT inconclusive, RORg inh 13.2% and DT40 TDP1 CPT -12.1%.
For Cc1cccc(/C=N/NC(=O)c2ccc3c(c2)OCCO3)c1O the results were VP16 counter 2.51µM*, ELG1 DNA repair inconclusive and RORg inh 3.55µM*.
COC(=O)[C@]12CCCCC=C1N(Cc1ccccc1)C(=O)[C@H](CC(=O)NCCC(C)C)C2 was read as IL1B secr inh -4.5, TDP1 cell noCPT inconclusive and DT40 TDP1 CPT inconclusive.
Screening CCN(CC)C(=O)[C@H]1C[C@H](CC(=O)NCCC2=CCCCC2)C(=O)N2CCc3c([nH]c4ccc(Cl)cc34)[C@]12C returned IL1B secr inh -54.1*, ELG1 DNA repair inconclusive, TDP1 cell noCPT 20.6µM* and DT40 TDP1 CPT 16.4µM*.
O=[N+]([O-])c1ccc2c(c1N1CCCCC1)=NC1(CCCCC1)[N+]=2[O-] was read as VP16 counter -2.6%, IL1B secr inh 2.8, ELG1 DNA repair 0.0%, TDP1 cell noCPT 20.6µM*, RORg inh 14.6% and DT40 TDP1 CPT 20.6µM*.
COc1cccc(CNC(=S)Nc2ccc3c(c2)c(=O)n(C)n3C)c1 was read as IL1B secr inh -6.9, TDP1 cell noCPT -2.0% and DT40 TDP1 CPT -2.9%.
For CCNc1ncc2nc(-c3ccc(F)cc3)c(=O)n(CCc3ccccc3)c2n1 the results were VP16 counter -6.1%, TDP1 cell noCPT 12.8%, RORg inh 3.9% and DT40 TDP1 CPT -3.0%.
For COc1ccc(N=Cc2c(O)n(-c3ccc(OC)cc3)c(=O)c3ccccc23)cc1 the results were VP16 counter -14.5%, IL1B secr inh -19.9, ELG1 DNA repair -13.9%, TDP1 cell noCPT -40.4%, RORg inh -13.6% and DT40 TDP1 CPT -27.7%.
`C=CCn1c(=O)c2ccc(C(=O)NCc3ccccc3)cc2n(Cc2ccccc2Cl)c1=O` gave VP16 counter -2.2%, IL1B secr inh 10.5, ELG1 DNA repair 29.7%, TDP1 cell noCPT 7.31µM*, RORg inh 10.9% and DT40 TDP1 CPT 8.2µM*.
For NC(=O)c1ccsc1NC(=O)c1nc(-c2ccccc2)n(-c2ccccc2)n1 the results were VP16 counter -1.8%, IL1B secr inh -51.7*, ELG1 DNA repair 18.4µM*, TDP1 cell noCPT inconclusive, RORg inh -7.8% and DT40 TDP1 CPT inconclusive.
For COc1ccc(-c2cc(C3CCN(CC(O)C(F)(F)F)CC3)[nH]n2)cc1 (stereo not drawn) the results were VP16 counter 0.5%, IL1B secr inh -11.3, ELG1 DNA repair -2.3%, TDP1 cell noCPT inconclusive, RORg inh -0.4% and DT40 TDP1 CPT inconclusive.
Screening CCc1cccc(-n2c(C)nc3c(cnn3-c3ccc(C)c(C)c3)c2=O)c1 returned TDP1 cell noCPT 23.1µM* and DT40 TDP1 CPT -73.7%.
O=C(CCNC(=O)c1ccc(Cl)cc1)Nc1cccc(S(=O)(=O)N2CCCCC2)c1 was read as IL1B secr inh -13.2, ELG1 DNA repair inconclusive, TDP1 cell noCPT 23.1µM* and DT40 TDP1 CPT 18.4µM*.
`CCCCCCCNC(=O)C1(CC2CC(c3ccccc3)=NO2)CCN(C(=O)OC(C)(C)C)CC1` (stereo not drawn) gave IL1B secr inh -4.1, ELG1 DNA repair 7.0%, TDP1 cell noCPT 18.4µM* and DT40 TDP1 CPT inconclusive.
Cc1ccc(/C=C(\C#N)C(=O)NCC2CCCO2)o1 (stereo not drawn) was read as VP16 counter 5.2%, IL1B secr inh -28.6, ELG1 DNA repair inconclusive, TDP1 cell noCPT 0.5%, RORg inh 17.9% and DT40 TDP1 CPT 0.7%.
Nn1cc(-c2ccccc2)nc1SCC(=O)N1CCN(S(=O)(=O)c2ccc3ccccc3c2)CC1 was read as VP16 counter 12.2%, IL1B secr inh -50.7*, ELG1 DNA repair inconclusive, TDP1 cell noCPT inconclusive, RORg inh 10.0% and DT40 TDP1 CPT inconclusive.
Screening CCn1c2ccc(C)cc2c2n[nH]c(=S)nc21 returned VP16 counter 3.16µM*, IL1B secr inh 4.1, ELG1 DNA repair 1.7%, TDP1 cell noCPT inconclusive, RORg inh -42.1%[1.91 µM] and DT40 TDP1 CPT -3.1%.
